High-throughput results from PubChem.
The list is not random: actives were taken first. Their share in the collection is about 3.6%.
Pf apPOL block: Pf-apPOL inhibitors, biochemical, fluorescence. Plasmodium falciparum apicoplast DNA polymerase (apPOL). Recombinant Pf-apPOL, molecular beacon fluorescence, 1.5 h. inhibition, % at 10 µM. 210,000 tested, 0.25% active
mHTT-CaM PPI inh: mutant huntingtin-calmodulin interaction inhibitors – biochemical, AlphaScreen, primary screen | P42858 | AlphaScreen His-mHTT/GST-CaM binding, luminescence | inhibition, % at 15 µM | 190,000 tested, 3.6% active;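 further: 0% = both proteins with DMSO and 100% = one protein alone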
* = called active by the depositor; nt = not tested or not shown; ! = repeats disagree. No stated cut-off is given here; in the data, active means inhibition above about 50%; inactive means the rest.

SMILES	Pf apPOL block	mHTT-CaM PPI inh
COc1ccc(NC(=O)C2CCN(c3nccnc3Oc3ccccc3)CC2)c(OC)c1	0	11
O=C(Nc1cccc(Cl)c1)Nc1ccc(F)cc1F	5	-7
COc1ccc(C2/C=C\CN(C(=O)c3ccc(C)cc3)[C@@H](C)C(=O)N2Cc2ccc(F)cc2)cc1 (stereo partly drawn)	-6	93*
N=C1S/C(=C\c2ccco2)C(=O)N1c1nonc1N	1	93*
O=C(NCc1cccs1)Nc1nc(-c2ccccn2)cs1	-7	100*
N=C1NC(=O)/C(=C\c2ccc(-c3cccc(C(F)(F)F)c3)o2)S1	-1	43
O=C(c1ccc(Sc2cccc(Cl)c2)c([N+](=O)[O-])c1)N1CCC2(CC1)OCCO2	-8	60*
COc1ccc(C2C=C(c3cccc(Br)c3)Nc3nnnn32)cc1OC (stereo not drawn)	4	65*
CCN1c2cc(C)ccc2-n2cccc2C12CCN(C(=O)Nc1ccccc1F)CC2	-3	31
COc1cccc(-c2oncc2CN2CCN(c3ccccc3)CC2)c1	-1	19
O=C(O)c1cc2c([nH]c1=O)CCC2	0	-8
O=C1NC(=Nc2ccccc2Cl)S/C1=C/c1cc2c(cc1Cl)OCO2	4	50
O=C(Cn1ccc2sccc2c1=O)Nc1ccc(F)c(F)c1	4	-2
Cc1ccc(C)c(N2CCN(Cc3ccc(-c4ccccc4[N+](=O)[O-])o3)CC2)c1	2	70*
CCn1cnnc1C1CCN(C(=O)CCc2c[nH]c3ccccc23)CC1	-2	5
CCc1ccc(-n2[nH]c3c(cnc4ccc(C(=O)N5CCCC5)cc43)c2=O)cc1	4	-4
O=C(O)c1ccc([N+](=O)[O-])c2c1NC(c1ccc([N+](=O)[O-])cc1)C1CC=CC21 (stereo not drawn)	-2	37
O=[N+]([O-])c1cc(N=Cc2nc(-c3ccccc3)oc2O)ccc1Cl	0	4
Cc1ccc(Cc2c(C)nc3nc(SCC(=O)N4CCCC4)nn3c2C)cc1	-6	12
O=[N+]([O-])c1cccc2c1OC1(N3CCOCC3)CCCCC1=C2 (stereo not drawn)	-2	-1
Cc1ccccc1NC(=O)c1cc2cc(Cl)cc(Cl)c2oc1=N	-4	8
COc1cc(/C=C/c2nc3ccccc3c(=O)n2CCO)ccc1O	-10	7
CCOc1cc(/C=C2\C(=O)ON=C2C)cc(Br)c1OCc1ccc(F)cc1	-4	75*
Cc1ccc(C(=O)N2CCC(CCNS(=O)(=O)c3ccc(Cl)cc3)CC2)cc1	-3	26
Cc1[nH]c2ccccc2c1SCCNC(=O)C(C)(C)Oc1ccc(Cl)cc1	1	98*
SMILES	Pf apPOL block	mHTT-CaM PPI inh
CCN(CC)c1ccc2cc(C(N)=O)c(=Nc3ccccc3C)oc2c1	2	54*
COc1cc(OC)cc(C(=O)Nc2c3c(nn2-c2cccc(Cl)c2)CSC3)c1	-6	3
Oc1ccc(-c2csc(Nc3ncccn3)n2)c(O)c1	-3	9
O=C(Nc1ccc2c(c1)OCCO2)C1CCCN(c2cnn(Cc3ccccc3)c(=O)c2)C1 (stereo not drawn)	-4	35
O=[N+]([O-])c1cc([N+](=O)[O-])c2oc(-c3ccccc3)c(Br)c2c1O	-1	96*
Cc1ccc2nc(/C(C#N)=C/c3cccc(O)c3)[nH]c2c1	-4	70*
COCCc1nc(C2CCCN(Cc3ccccn3)C2)n[nH]1 (stereo not drawn)	-22	89*
COc1ccc(C2C=C(c3cccs3)Nc3ncnn32)cc1OC (stereo not drawn)	-3	6
O=c1c2ccccc2nc2c3ccccc3c(NCc3cccnc3)nn12	-11	80*
O=C(CSc1cn(Cc2ccccc2Cl)c2ccccc12)N1CCCCC1	-7	53*
COc1ccc(C2C(C(=O)Nc3ccc4c(c3)OCO4)CC(=O)N2c2ccc(OC)cc2)cc1 (stereo not drawn)	-8	12
COC(=O)c1ccc(NC(=O)Cc2csc(Nc3ccc(F)cc3)n2)cc1	-8	-7
O=C(O)c1csc2c1CCCC2	nt	-5
COc1ccc(NC(=O)C2CC(=O)N(CCc3c[nH]c4ccc(OC)cc34)C2)cc1 (stereo not drawn)	10	36
Cc1cc2c(N3CCCC(C(=O)NCc4cccc(Cl)c4)C3)nccc2s1 (stereo not drawn)	-5	22
NC(=O)c1ccc(NC(=O)C2CC(=O)N(CCc3c[nH]c4ccc(Cl)cc34)C2)cc1 (stereo not drawn)	1	100*
Cc1ccc(NC(=O)C2C3C=CC(C3)C2C(=O)O)c(C)c1 (stereo not drawn)	-9	-6
O=C(CSc1n[nH]c(-c2ccncc2)n1)c1ccc(F)cc1	1	9
CN(C)c1ccc(C(=O)N2CCC(CCOc3ccccc3F)CC2)cc1	-6	88*
CCOc1ccc(C(=O)N2CCc3nc(CNC(=O)CC)n(C)c3C2)cc1	5	9
Cc1ccc(CC(=O)N2CCN(c3nc(CN4CCOCC4)cs3)CC2)cc1	0	15
Cc1sc2nc(C)n(Cc3csc(-c4ccc(Cl)cc4)n3)c(=O)c2c1C	-4	-8
CC1=NN(c2ccc(Cl)c(Cl)c2)C(=O)/C1=C/c1ccc(C)c([N+](=O)[O-])c1	0	12
CC1(C)CC(=O)C2=C(C1)N(c1ccc(Br)cc1)C(N)=C(C#N)C2c1cccs1 (stereo not drawn)	-3	42
CCc1ccc(NC(=O)c2cc(S(=O)(=O)N3CC(C)CC(C)C3)ccc2F)cc1 (stereo not drawn)	-4	-7
SMILES	Pf apPOL block	mHTT-CaM PPI inh
Nc1ccc2nc(Cc3nc4ccc(N)cc4[nH]3)[nH]c2c1	-6	79*
CC(=O)N1CCN(c2ccc(NC(=O)COc3ccc(Cl)cc3Cl)cc2)CC1	-16	50*
S=c1sc2c(N3CCc4ccccc43)ncnc2n1-c1ccccc1	nt	-2
O=C(CCN1CCN(S(=O)(=O)c2ccc(Cl)cc2)CC1)Nc1cccc(C(F)(F)F)c1	-2	17
CC(C)(C)c1cc(Sc2c(F)c(F)nc(N3CCCC3)c2F)cc(C(C)(C)C)c1O	nt	-10
COc1ccc(NC(=O)C2CC(=O)N(c3ccccc3)C2)cc1 (stereo not drawn)	2	0
Cc1nc(N2CCN(S(=O)(=O)c3cccs3)CC2)cc(-n2cccn2)n1	-1	-7
COc1ccc(C(=O)Oc2cc(C)[nH]c(=O)c2[N+](=O)[O-])cc1OC	-2	86*
Cc1ccc(N2C(=O)CC(N3CCc4ccccc4C3)C2=O)cc1C (stereo not drawn)	-9	0
CCc1nc2nc(C)cc(N3CCN(c4ccc(C)cc4C)CC3)n2n1	-8	63*
O=C(NCCc1c[nH]c2ccccc12)c1cc2nc(-c3cccs3)cc(C(F)(F)Cl)n2n1	-1	82*
CC[C@@]1(O)C(=O)OCc2c1cc1n(c2=O)Cc2cc3c(CN(C)C)c(O)ccc3nc2-1	84*	nt
COc1ccc(C)cc1NCc1ccc(SC)cc1	-4	59*
O=[N+]([O-])c1ccc(C2Nc3c(O)cc(Cl)c([N+](=O)[O-])c3C3C=CCC32)cc1 (stereo not drawn)	-5	92*
N#CC1=C(N)Oc2n[nH]c(-c3ccc(Cl)cc3)c2C1c1ccc(F)cc1 (stereo not drawn)	0	17
O=C(c1ccccc1F)N1CCN(C2=NN=C(c3ccccc3)CS2)CC1	-7	92*
COc1ccccc1-c1cnn2c(Nc3ccc(NC(C)=O)cc3)cc(C)nc12	-4	54*
COc1cccc(NC(=O)N2CCCC2c2nc(-c3ccc(F)cc3F)no2)c1 (stereo not drawn)	1	-5
